This is part of a sample that, as a whole, favours compounds with a hit. Of some 83,000 tested, about 20% had one in any assay.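 The test compound was applied at a single concentration to cells in 96-well plates for 48 hours, and percent growth was recorded.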 Values without a mark were called inactive. The source made the active and inactive calls. Rule for the calls: active = growth percent below 10; inactive = the rest.
system: HS 578T breast; test: NCI-60 one-dose screen, 48 h (100 = growth as untreated, 0 = no growth, -100 = all killed); settings: 10 µM unless noted

Compound | growth [%]
Cc1nc2sc(C(=O)Nc3cccc4ccccc34)c(N)c2cc1C(=O)c1ccccc1 | 11.9
Cc1cc(C(=O)CCCC(=O)c2cc(C)c(O)c(C)c2)cc(C)c1O | 98.8
COC(=O)c1c2c(c(C)[n+]([O-])c1C)C(=O)C(NCc1ccccc1)=CC2=O | 68.8
O=C(/C=C/c1cccc(Oc2ccccc2)c1)c1ccc(Nc2nc(Nc3ccc(F)cc3)nc(Nc3ccc(Cl)cc3)n2)cc1 | 109
COc1ccc(C2CC(c3ccccc3)=NN2C(=O)c2cc(OC)c(OC)c(OC)c2)cc1O (stereo not given) | 23.5
CCOC(=O)c1cn2ncnc(Oc3ccc(NC(=O)NC4CC4)c(Cl)c3)c2c1C | 100
N#Cc1nn(-c2cc(=O)[nH]c3ccc(Br)cc23)c(N)c1C#N | 88.6
C[C@H](c1nc2ccc(C#N)cc2[nH]1)[C@H]1CC[C@H]2[C@@H]3CCC4=CC(=O)CC[C@]4(C)[C@H]3CC[C@]12C | 63.4

system: NCI/ADR-RES ovarian; test: as above; settings: 10 µM unless noted

Compound | growth
COc1cc(O)c2c(=O)c3c(CC=C(C)C)cc(OC)c(O)c3oc2c1 | 16.1%
Cc1nc2sc(C(=O)Nc3cccc4ccccc34)c(N)c2cc1C(=O)c1ccccc1 | 12.9%
Cc1cc(C(=O)CCCC(=O)c2cc(C)c(O)c(C)c2)cc(C)c1O | 98%
FC(F)(F)c1[nH]ncc1-c1nc2ccc3[nH]ncc3c2c2c1CCCC2 | 53.7%
Nc1ncnc2c1N=C(c1ccc(F)cc1)CC(c1cccc(Nc3ccnc4cc(Cl)ccc34)c1)N2 (stereo not given) | 78.2%
COC(=O)c1c2c(c(C)[n+]([O-])c1C)C(=O)C(NCc1ccccc1)=CC2=O | 2.6% (active)
COc1cc(C=Nc2oc(-c3ccccc3)c(-c3ccccc3)c2C#N)cc(CN2CCCC2)c1O | 104%
NCCCNc1nc2ccccc2c2c(=O)c3cc(Cl)ccc3sc12 | -4.11% (active)
O=C(/C=C/c1cccc(Oc2ccccc2)c1)c1ccc(Nc2nc(Nc3ccc(F)cc3)nc(Nc3ccc(Cl)cc3)n2)cc1 | 96.8%
CCCCO[C@@H]1C=C2[C@H]3CC(C)(C)C(=O)C[C@]3(C(=O)O[C@@H]3O[C@H](CO[C@@H]4O[C@H](CO)[C@@H](OC5OC(C)C(O)C(O)C5O)[C@H](O)[C@H]4O)[C@@H](O)[C@H](O)[C@H]3O)CC[C@@]2(C)[C@]2(C)CC[C@H]3C(C)(C)C(=O)CC[C@]3(C)[C@@H]12 (stereo not given in full) | 83.8%
COc1ccc2cc(-c3nc4ccc(C)cn4c3NCc3ccco3)c(=O)[nH]c2c1 | 68.7%
c1csc(-c2cn3nc(-c4c[nH]c5ccccc45)sc3n2)c1 | 12%
O=C1C=CC2(O)OC/C(=C\c3ccccc3)C(O)=C2C1=O (stereo not given) | 16.7%
C=C1CC[C@@H]2C(C)(C)[C@H](O)CC[C@@]2(C)[C@@H]1COc1ccc2ccc(=O)oc2c1 | 5.04% (active)
COC(=O)c1c(C)nc(C)c2c1C(=O)C=C(NCc1ccccc1)C2=O | 81.7%
COC(=O)c1ccc2cc(OC)c(OC)cc2c1 | 107%
O=C(c1cccc(N2CCOCC2)n1)c1c[nH]c2ccccc12 | 97.2%
C=C[C@@]1(C)CC(=O)[C@@H](C(C)(C)c2cn(C)c3ccc(Br)cc23)C[C@@H]1O[Si](C)(C)C(C)(C)C | 101%
COCCOC(C)C(/C=N/NC(N)=S)=N/NC(N)=S (stereo not given) | 52.7%
Cc1cc(N2CCN(CC(=O)Nc3ccc4c(ccn4Cc4ccccc4)c3)CC2)nc(N2CCOCC2)n1 | 79.4%
COc1ccc(C2CC(c3ccccc3)=NN2C(=O)c2cc(OC)c(OC)c(OC)c2)cc1O (stereo not given) | -11.9% (active)
Cc1ccc(O)c(NC(=O)c2cccc(Nc3ccnc(C(F)(F)F)c3)c2)c1 | 40.2%
Cc1ncc(C(=O)Nc2ccc(CN3CCN(C)CC3)c(C(F)(F)F)c2)cc1C#Cc1cnc(N)c2ccc(C#N)cc12 | 39%
Cc1nn(C)c2ncnc(N/N=C/c3cccc(O)c3O)c12 | 11.9%
O=C(O)CC(C(=O)O)/C(=C\c1ccccc1)c1ccccc1 (stereo not given) | 110%
Fc1ccc2[nH]cc(-c3nc(-c4c[nH]c5c(Cl)nccc45)cs3)c2c1 | 53.7%
CCCN(CCSSCCNc1nc(N(C)O)nc(N(C)O)n1)c1nc(N(C)O)nc(N(C)O)n1 | 85.1%

— PubChem BioAssay (NCI)
